Compound activity as filed in PubChem BioAssay.
Shown are actives, neighbours in structure and some others; about 2.2% of the full set was active somewhere.
ZTA counter = counter-screen for EBNA-1 inhibitors: inhibitors of Epstein-Barr virus ZTA; P03206; ZTA-DNA binding, fluorescence polarization; inhibition, % at 11 µM; 320,000 compounds, 0.15% hits; in the data active = inhibition above about 33%
Target sequence (P03206 whole entry, looked up): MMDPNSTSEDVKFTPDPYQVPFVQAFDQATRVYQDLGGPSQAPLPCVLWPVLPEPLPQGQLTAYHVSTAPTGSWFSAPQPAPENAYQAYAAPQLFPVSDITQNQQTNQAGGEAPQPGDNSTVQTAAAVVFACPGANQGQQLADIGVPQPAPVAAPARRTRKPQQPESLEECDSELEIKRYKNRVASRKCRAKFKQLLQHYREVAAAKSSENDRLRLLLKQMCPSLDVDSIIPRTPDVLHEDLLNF
PolyA inhibitor = polyadenylation inhibitors in yeast reporter cells, primary screen, luminescence, S. cerevisiae. S. cerevisiae SKY197-pL101 polyadenylation reporter, beta-gal luminescence; efflux-impaired pdr1/pdr3 knockout yeast; score 100 = 6 SD above DMSO. activity score, % at 12 µM. 300,000 compounds, 0.02% hits. AID 1875, 2009;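 active = lowest replicate activity score at least 50, where 100 means six control SD above control mean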;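 also: yeast exposed to compound for 9 h at 30 °C; higher score means more reporter readthrough which indicates perturbed polyadenylation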
NALP1 inh = NALP1 inflammasome inhibitors in reconstituted yeast, colorimetric, S. cerevisiae, triplicate retest | S. cerevisiae NALP1/ASC/caspase-1 growth, X-gal OD620, 72 h | inhibition, % at 10 µM | 280,000 compounds, 0.61% hits; in the data active = inhibition mostly above about 24%, no sharp cut-off; inactive = mostly below about 32%
EBNA-1 inhibitor = EBNA-1 DNA-binding inhibitors, primary screen, biochemical, fluorescence polarization; 300,000 compounds, 0.34% hits; inhibition, % at 14.8 µM; AID 1950, 2009; in the data active = inhibition above about 28%
NALP3 yeast inh = NALP3 inflammasome inhibitors in reconstituted yeast, primary screen, luminescence, uHTS. AID 2825, 2010. Yeast reconstituted NLRP3/ASC/caspase-1, beta-gal luminescence, 24 h. 330,000 compounds, 0.39% hits. inhibition, % at 10 µM;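 active = inhibition of 50% or more; inactive = inhibition below 50%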;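 also: plate controls were induced DMSO wells for no effect and uninduced yeast grown without galactose for full effect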
dFosB act-1 = activators of delta FosB homodimer, primary screen, biochemical, fluorescence polarization, TAMRA-CDK5 oligo, single point | purified delta FosB; percent of positive-control signal above neutral wells | activation, % at 25 µM | 340,000 compounds, 0.99% hits;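 active = mean activation above about 17%, with every replicate also reaching it, limit read from the data, passing the limit was not always enough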
Target sequence (P13346 whole entry, looked up): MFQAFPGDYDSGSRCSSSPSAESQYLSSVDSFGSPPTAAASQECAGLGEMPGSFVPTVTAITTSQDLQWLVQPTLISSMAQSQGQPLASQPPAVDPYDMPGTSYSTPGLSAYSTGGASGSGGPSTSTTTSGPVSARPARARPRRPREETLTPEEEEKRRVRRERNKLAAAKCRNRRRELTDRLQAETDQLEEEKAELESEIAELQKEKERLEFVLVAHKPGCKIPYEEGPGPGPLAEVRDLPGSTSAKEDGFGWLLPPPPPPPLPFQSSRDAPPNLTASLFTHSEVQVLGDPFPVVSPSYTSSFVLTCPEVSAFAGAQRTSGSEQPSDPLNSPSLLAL
dFosB act-2 = activators of mouse delta FosB DNA binding, confirmation, biochemical, fluorescence polarization, TAMRA-CDK5 oligo, cherry-picked samples. shares compounds with dFosB act-1. activation, % at 24.9 µM. purified delta FosB; normalised: neutral wells 0, positive control 100. 2,400 tested, under 10 active;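 active = highest replicate activation at or above 34% and every replicate reaching that threshold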;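 also: higher polarization means more probe DNA bound by delta FosB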
* marks the source's active call; other numbers are inactive results; ? = inconclusive; / = not tested or not shown.

SMILES	ZTA counter	PolyA inhibitor	NALP1 inh	EBNA-1 inhibitor	NALP3 yeast inh	dFosB act-1	dFosB act-2
CC(=O)c1cccc(NC(=O)CC2S/C(=N/N=C/c3ccccc3)NC2=O)c1 (configuration not stated)	4	-14	1	-2	0	49*	3
COc1ccc(C(=O)NCCc2nnc3ccc(SCC(=O)Nc4ccccc4F)nn23)cc1	11	2	-7	0	4	-7	/
O=C(NC(=S)NC1C2CC3CC(C2)CC1C3)c1ccccc1 (configuration not stated)	4	-39	2	12	40	-8	/
C#CCOCCOCCOCCNc1nc(N2CCN(C(=O)[C@H](CCCCN)n3cc([C@@H](N)C(C)CC)nn3)CC2)nc(N2CCN(C(=O)[C@H](CCCCN)n3cc([C@@H](N)CC(C)C)nn3)CC2)n1 (some centres not stated)	6	-5	11	12	8	28*	?
CCOc1ccc(NC(=O)CCS(=O)(=O)c2ccc(C)cc2)cc1	2	29	8	3	7	1	/
COc1cc(C(=O)Nc2nnc(-c3sccc3C)s2)cc(OC)c1OC	-10	17	-5	-5	22	17*	6
CC(=O)Nc1cccc(NC(=O)Nc2cccc(Cl)c2C)c1	3	12	4	8	-4	22*	-1
COc1ccc(Nc2nc(NN)nc(Nc3ccc(OC)cc3)n2)cc1	-2	3	-3	3	22	25*	1
Cc1nc2ccccn2c1C(=O)CSc1ccccc1Cl	10	-23	20	8	34	-21	/
Cc1cccc(NC(=O)C2CCCN(c3ncnc4c3nc3n4CCCCC3)C2)n1 (configuration not stated)	7	13	4	0	10	0	/
CC(=S)/C=C1\Sc2ccccc2N1C	-8	-21	4	9	31	-14	/
Cc1ccc(NC(=O)Cn2cc(C(F)(F)F)cc(Cl)c2=O)cc1Cl	-14	-9	-29	-10	-5	23*	6
Cc1cc(C)c2oc(C(=O)NCCc3ccc(S(N)(=O)=O)cc3)cc(=O)c2c1	-10	-2	/	-4	2	41*	-2
CCc1cccc(NC(=O)c2cccc3c2C(=O)N(C2CCCCC2)C3)c1	-9	10	10	-6	8	-21	/
CC(=O)n1cc(/C=N/NC(=O)c2cccc(O)c2)c2ccccc21	15	13	6	10	6	27*	6
CC(=O)OCCCN1C(=O)c2cccc3cc(Br)cc(c23)C1=O	-7	-18	15	0	49	/	/
O=C(CCc1nc2ccccc2c(=O)[nH]1)Nc1nnc(SCc2ccc(F)cc2)s1	1	25	/	-10	13	90*	5
Cc1cccc(CCNC(=O)CCNC(=O)Cn2ccc3ccccc3c2=O)c1	1	10	15	-3	0	5	/
CC(=O)Nc1ccc(NC(=O)c2ccc(N(Cc3ccccc3C)S(C)(=O)=O)cc2)cc1	-1	0	/	22	10	20*	5
O=C(Nc1ccccc1C(=O)NC(Cc1ccccc1)C(=O)O)c1ccccc1 (configuration not stated)	7	3	0	0	31	4	/
CC(=O)c1cccc(NC(=O)CC2Oc3ccc(C)cc3NC2=O)c1 (configuration not stated)	-4	9	2	7	0	12	/
Oc1cccc(-c2nnc(-c3cccc(O)c3)nn2)c1	/	/	/	/	/	-1	/
Cc1ccc(C)c(Nc2nn3c(=O)c4ccc(C(=O)NCc5cccnc5)cc4nc3s2)c1	-16	5	8	3	9	99*	-1
CCc1c(C)c(C#N)c2nc3ccccc3n2c1NCc1ccccn1	11	-7	8	-7	6	-5	/
O=C(NC1CCCC1)c1cc(-c2ccccc2O)on1	11	-9	24	-10	26	-2	/
SMILES	ZTA counter	PolyA inhibitor	NALP1 inh	EBNA-1 inhibitor	NALP3 yeast inh	dFosB act-1	dFosB act-2
Cc1cccc(-c2noc(CCCC(=O)NC3CCCCC3)n2)c1	13	-11	8	2	26	-10	/
COc1cc(/C=N/NC(=O)c2cccnc2)ccc1OCC(=O)Nc1c(C)cc(C)cc1C	12	15	26	-4	3	26*	6
O=C(Nc1cccc(NC(=O)c2ccc(Br)o2)n1)c1ccc(Br)o1	2	-18	4	5	4	34*	1
O=C(CSc1nc(-c2cccs2)nc2ccccc12)NC1CCS(=O)(=O)C1 (configuration not stated)	-4	/	/	/	9	34*	-3
O=C(NNC(=O)c1cc2ccccc2cc1O)Nc1ccc(F)cc1F	-2	-3	4	2	15	30*	-10
Cc1ccc(C(=O)COC(=O)c2ccc3c(c2)C(=O)N(c2cccc4ncccc24)C3=O)cc1	-12	/	35	0	-6	49*	5
O=C(Cn1cnc2c(nnn2-c2ccccc2)c1=O)NCc1ccc(F)cc1	-15	-12	18	-5	3	19*	4
COc1ccc(-c2cc(-c3cccs3)c(C#N)c(SCC(=O)NCc3ccco3)n2)cc1	11	/	11	7	4	47*	0
CCN(CC)CCN1C(=O)c2cccc3cc(N)cc(c23)C1=O	3	8	27	8	14	24*	-4
CN(C)CCCN(C(=O)c1ccc(C(=O)c2ccccc2)cc1)c1nc2cc3c(cc2s1)OCCO3	10	11	19	5	26	?	/
OCC1(CO)CCCC(CO)(CO)C1O	/	/	/	/	/	7	/
COc1cccc(-n2c(SCC(=O)Nc3cc(C)on3)nc3c([nH]c4ccccc43)c2=O)c1	2	-10	15	19	11	39*	3
CC(C)C[C@H]1CNC(=S)N1CC1CCCN1C[C@H](CC(C)C)N1C[C@H](CC(C)C)N(CCc2ccccc2)C1=S (some centres not stated)	/	/	/	/	/	-8	/
COc1ccc(S(=O)(=O)N2CCOCC2)cc1NC(=O)Cc1ccc2c(c1)OCCO2	-11	/	/	/	6	-13	/
Cc1ccc(Nc2nc(N)c3ccccc3n2)cc1C	/	-7	22	/	42	42*	1
O=C(N/N=C\c1cccc(Cl)c1)c1ccc(Cn2cc(Br)c([N+](=O)[O-])n2)o1	10	0	19	3	13	33*	-1
CCCCNC(=O)Oc1cc(CCl)on1	-23	-5	0	-3	-14	/	/
